Assay results published in PubChem BioAssay AID1159580 (chemical genetic matrix, 2015).
The whole screen tested about 5,500 compounds, of which about 2,000 (36%) were called active. Not shown: some 18% with an inconclusive outcome. Rule as the data show it: active = normalized growth mostly below about 0.91 (no sharp cut-off); inconclusive = no clear call, values can overlap the other calls; inactive = mostly above about 0.92. This is one part of the list.

Experiment: chemical genetic growth profiling, strain panel (AID 1159580);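 also: tested at 20 µM; growth read once vehicle control cultures reached saturation at 30 °C; 1 = growth at the plate median or of vehicle wells; lower values mean less growth of the strain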
Conditions: growth OD

Measured: normalized growth

NC(=O)c1ncn([C@@H]2O[C@H](CO)[C@@H](O)[C@H]2O)c1O
inactive: S. cerevisiae deletion strains, locus YAL013W, strain DEP1, stronger effect = lower value 1 | S. cerevisiae deletion strains, locus YBR021W, strain FUR4, stronger effect = lower value 1.02 | S. cerevisiae deletion strains, locus YBR229C, strain ROT2, stronger effect = lower value 1.01 | S. cerevisiae deletion strains, locus YCL029C, strain bik1, stronger effect = lower value 1.01 | S. cerevisiae deletion strains, locus YDL035C, strain GPR1, stronger effect = lower value 1.02 | S. cerevisiae deletion strains, locus YDL074C, strain BRE1, stronger effect = lower value 0.978 | S. cerevisiae deletion strains, locus YDL101C, strain DUN1, stronger effect = lower value 1 | S. cerevisiae deletion strains, locus YDL134C, strain PPH21, stronger effect = lower value 1 | S. cerevisiae deletion strains, locus YDL185W, strain tfp1, stronger effect = lower value 1.01 | S. cerevisiae deletion strains, locus YDL192W, strain arf1, stronger effect = lower value 1.01 | S. cerevisiae deletion strains, locus YDR101C, strain arx1, stronger effect = lower value 1.01 | S. cerevisiae deletion strains, locus YDR150W, strain NUM1, stronger effect = lower value 0.997 | S. cerevisiae deletion strains, locus YDR162C, strain NBP2, stronger effect = lower value 0.983 | S. cerevisiae deletion strains, locus YDR318W, strain mcm21, stronger effect = lower value 1.03 | S. cerevisiae deletion strains, locus YDR388W, stronger effect = lower value 1 | S. cerevisiae deletion strains, locus YDR502C, strain sam2, stronger effect = lower value 0.999 | S. cerevisiae deletion strains, locus YEL061C, strain CIN8, stronger effect = lower value 1 | S. cerevisiae deletion strains, locus YER110C, stronger effect = lower value 1.01 | S. cerevisiae deletion strains, locus YER155C, strain BEM2, stronger effect = lower value 1 | S. cerevisiae deletion strains, locus YER167W, strain BCK2, stronger effect = lower value 1.03 | S. cerevisiae deletion strains, locus YGL078C, strain dbp3, stronger effect = lower value 0.984 | S. cerevisiae deletion strains, locus YGL086W, strain mad1, stronger effect = lower value 1.02 | S. cerevisiae deletion strains, locus YGL248W, strain PDE1, stronger effect = lower value 1.01 | S. cerevisiae deletion strains, locus YGR078C, strain PAC10, stronger effect = lower value 1 | S. cerevisiae deletion strains, locus YGR135W, strain pre9, stronger effect = lower value 0.988 | S. cerevisiae deletion strains, locus YGR229C, strain SMI1, stronger effect = lower value 0.981 | S. cerevisiae deletion strains, locus YGR252W, strain gcn5, stronger effect = lower value 1.01 | S. cerevisiae deletion strains, locus YHR030C, strain SLT2, stronger effect = lower value 1.01 | S. cerevisiae deletion strains, locus YHR079C, strain IRE1 (second series), stronger effect = lower value 1.02 | S. cerevisiae deletion strains, locus YHR094C, strain hxt1, stronger effect = lower value 1.01 | S. cerevisiae deletion strains, locus YHR129C, strain ARP1, stronger effect = lower value 1.01 | S. cerevisiae deletion strains, locus YHR200W, strain rpn10, stronger effect = lower value 1.01 | S. cerevisiae deletion strains, locus YIL066C, strain RNR3, stronger effect = lower value 1.01 | S. cerevisiae deletion strains, locus YIL073C, strain SPO22, stronger effect = lower value 1.07 | S. cerevisiae deletion strains, locus YIL125W, strain kgd1, stronger effect = lower value 1 | S. cerevisiae deletion strains, locus YIR030C, strain dcg1, stronger effect = lower value 1.02 | S. cerevisiae deletion strains, locus YJL095W, strain BCK1, stronger effect = lower value 0.994 | S. cerevisiae deletion strains, locus YJL134W, strain LCB3, stronger effect = lower value 1.01 | S. cerevisiae deletion strains, locus YJL168C, strain set2, stronger effect = lower value 1.01 | S. cerevisiae deletion strains, locus YJL187C, strain SWE1 (second series), stronger effect = lower value 0.998 | S. cerevisiae deletion strains, locus YJR043C, strain POL32, stronger effect = lower value 1.04 | S. cerevisiae deletion strains, locus YJR075W, strain HOC1, stronger effect = lower value 0.974 | S. cerevisiae deletion strains, locus YKL009W, strain mrt4, stronger effect = lower value 0.996 | S. cerevisiae deletion strains, locus YKL068W, stronger effect = lower value 0.995 | S. cerevisiae deletion strains, locus YKL085W, strain MDH1 (second series), stronger effect = lower value 1 | S. cerevisiae deletion strains, locus YKL085W, strain MDH1, stronger effect = lower value 1 | S. cerevisiae deletion strains, locus YKL190W, strain CNB1, stronger effect = lower value 1.01 | S. cerevisiae deletion strains, locus YKR001C, strain vps1, stronger effect = lower value 1.02 | S. cerevisiae deletion strains, locus YLR039C, strain RIC1, stronger effect = lower value 1.04 | S. cerevisiae deletion strains, locus YLR058C, strain SHM2, stronger effect = lower value 1.01 | S. cerevisiae deletion strains, locus YLR102C, strain apc9, stronger effect = lower value 1.02 | S. cerevisiae deletion strains, locus YLR262C, strain YPT6, stronger effect = lower value 0.988 | S. cerevisiae deletion strains, locus YLR268W, strain sec22, stronger effect = lower value 0.988 | S. cerevisiae deletion strains, locus YLR330W, strain CHS5, stronger effect = lower value 1 | S. cerevisiae deletion strains, locus YLR342W, strain FKS1 (second series), stronger effect = lower value 1.07 | S. cerevisiae deletion strains, locus YLR371W, strain rom2, stronger effect = lower value 1.02 | S. cerevisiae deletion strains, locus YLR418C, strain cdc73, stronger effect = lower value 0.979 | S. cerevisiae deletion strains, locus YML016C, strain PPZ1, stronger effect = lower value 1 | S. cerevisiae deletion strains, locus YML032C, strain rad52, stronger effect = lower value 1.03 | S. cerevisiae deletion strains, locus YML124C, strain tub3, stronger effect = lower value 1.01 | S. cerevisiae deletion strains, locus YMR078C, strain ctf18, stronger effect = lower value 1.02 | S. cerevisiae deletion strains, locus YMR223W, strain ubp8, stronger effect = lower value 1.03 | S. cerevisiae deletion strains, locus YMR263W, strain SAP30, stronger effect = lower value 0.991 | S. cerevisiae deletion strains, locus YMR307W, strain GAS1, stronger effect = lower value 1.05 | S. cerevisiae deletion strains, locus YNL067W, strain RPL9B, stronger effect = lower value 0.988 | S. cerevisiae deletion strains, locus YNL128W, strain TEP1, stronger effect = lower value 0.977 | S. cerevisiae deletion strains, locus YNL153C, strain GIM3, stronger effect = lower value 0.995 | S. cerevisiae deletion strains, locus YNL233W, strain BNI4, stronger effect = lower value 0.99 | S. cerevisiae deletion strains, locus YNL250W, strain rad50, stronger effect = lower value 1.01 | S. cerevisiae deletion strains, locus YNL271C, strain bni1, stronger effect = lower value 1.01 | S. cerevisiae deletion strains, locus YNL298W, strain CLA4, stronger effect = lower value 1.02 | S. cerevisiae deletion strains, locus YNL307C, strain MCK1, stronger effect = lower value 1.05 | S. cerevisiae deletion strains, locus YNL322C, strain KRE1, stronger effect = lower value 1.01 | S. cerevisiae deletion strains, locus YNR052C, strain pop2, stronger effect = lower value 1.02 | S. cerevisiae deletion strains, locus YOL006C, strain TOP1, stronger effect = lower value 1.06 | S. cerevisiae deletion strains, locus YOL012C, strain htz1 0.852 | S. cerevisiae deletion strains, locus YOL147C, strain pex11, stronger effect = lower value 0.999 | S. cerevisiae deletion strains, locus YOR061W, strain CKA2, stronger effect = lower value 1 | S. cerevisiae deletion strains, locus YOR069W, strain VPS5, stronger effect = lower value 1.01 | S. cerevisiae deletion strains, locus YOR136W, strain idh2, stronger effect = lower value 1.02 | S. cerevisiae deletion strains, locus YOR144C, strain elg1, stronger effect = lower value 1 | S. cerevisiae deletion strains, locus YOR184W, strain ser1, stronger effect = lower value 1.06 | S. cerevisiae deletion strains, locus YOR316C, strain cot1, stronger effect = lower value 1.01 | S. cerevisiae deletion strains, locus YPL055C, strain LGE1, stronger effect = lower value 0.946 | S. cerevisiae deletion strains, locus YPL241C, strain CIN2, stronger effect = lower value 1 | S. cerevisiae deletion strains, locus YPR119W, strain clb2, stronger effect = lower value 1.01 | S. cerevisiae deletion strains, locus YPR141C, strain kar3, stronger effect = lower value 1.01 | S. cerevisiae deletion strains, locus YPR163C, strain tif3, stronger effect = lower value 1.01 | S. cerevisiae deletion strains, locus YPR167C, strain met16, stronger effect = lower value 1.01 | S. cerevisiae deletion strains, strain wtn01, stronger effect = lower value 0.997 | S. cerevisiae strains, strain wild type, stronger effect = lower value 1.02
